In PubChem BioAssay (NCI):
The panel holds about 83,000 compounds, 20% with a hit somewhere; the sample as a whole holds those more often.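 A percent growth of 40 corresponds to 60% growth inhibition; 0 means no net growth; -100 means all cells died. Active threshold: below 10.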 A number with no mark means an inactive call. Activity calls are given as the source filed them.

Tests used:
Assay in all cases: NCI-60 one-dose screen, 48 h (100 = growth as untreated, 0 = no growth, -100 = all killed)
Details in all cases: 10 µM unless noted
HCT-15 colon = test system: HCT-15 colon
HT29 colon = test system: HT29 colon
SNB-75 CNS = test system: SNB-75 CNS
SNB-19 CNS = test system: SNB-19 CNS
U251 CNS = test system: U251 CNS
PC-3 prostate = test system: PC-3 prostate
SK-MEL-5 melanoma = test system: SK-MEL-5 melanoma
UACC-62 melanoma = test system: UACC-62 melanoma
LOX IMVI melanoma = test system: LOX IMVI melanoma
SK-MEL-28 melanoma = test system: SK-MEL-28 melanoma
SK-MEL-2 melanoma = test system: SK-MEL-2 melanoma
EKVX NSCLC = test system: EKVX NSCLC
SN12C renal = test system: SN12C renal
UO-31 renal = test system: UO-31 renal
TK-10 renal = test system: TK-10 renal
ACHN renal = test system: ACHN renal
A498 renal = test system: A498 renal
CCRF-CEM leukemia = test system: CCRF-CEM leukemia
MOLT-4 leukemia = test system: MOLT-4 leukemia

SMILES | growth (HCT-15 colon) | growth (HT29 colon) | growth (SNB-75 CNS) | growth (SNB-19 CNS) | growth (U251 CNS) | growth (PC-3 prostate) | growth (SK-MEL-5 melanoma) | growth (UACC-62 melanoma) | growth (LOX IMVI melanoma) | growth (SK-MEL-28 melanoma) | growth (SK-MEL-2 melanoma) | growth (EKVX NSCLC) | growth (SN12C renal) | growth (UO-31 renal) | growth (TK-10 renal) | growth (ACHN renal) | growth (A498 renal) | growth (CCRF-CEM leukemia) | growth (MOLT-4 leukemia)
Nc1nc(Cl)cc(NCCCCNc2cc(Cl)nc(N)n2)n1 | 114% | 109% | 108% | 101% | 99.6% | 95.8% | 111% | 101% | 96.9% | 118% | 87.6% | 102% | 126% | 96.5% | 111% | 107% | 174% | 84.5% | 94.8%
c1cncc(-c2nc3ccccc3[nH]2)c1 | 111% | 102% | 96.9% | 111% | 104% | 89.7% | 90.8% | 85.5% | 94.4% | 87% | 106% | 120% | 89.8% | 82.3% | 148% | 91% | 84.4% | 110% | 97.4%
CCCc1nn2c(CCC(=O)c3nc4ccc([N+](=O)[O-])cc4[nH]3)nnc2s1 | 100% | 106% | 97.2% | 109% | 108% | 100% | 119% | 98.7% | 95.5% | 103% | 87.5% | 95.6% | 101% | 80.7% | 133% | 102% | 123% | 109% | –
Clc1ccc2c(NCCNc3nc(Cl)nc4ccccc34)ccnc2c1 | -67.5% (active) | -91.5% (active) | -93.1% (active) | -49.9% (active) | -92.1% (active) | -45.7% (active) | -99.2% (active) | -89.6% (active) | -89.4% (active) | -78.7% (active) | -73.2% (active) | -9.06% (active) | -76.6% (active) | -95.6% (active) | -79.3% (active) | -97.7% (active) | 92.3% | -58.7% (active) | -52.4% (active)
Fc1cccc(F)c1C#Cc1ccc2cccnc2c1 | 74.9% | 69% | 97.8% | 91.3% | 80.6% | 86.1% | 71.9% | 71.3% | 86.9% | 106% | 84.4% | 68.6% | 88.3% | 53.5% | 88.4% | 88.5% | 99.7% | 83.7% | 71.6%
O=C(CNc1cccnc1)Nc1ccc(C(=O)/C=C/c2ccc(Cl)cc2)cc1 | 88.6% | 90% | 87.8% | 101% | 82.1% | 89.4% | 91.1% | 84.9% | 86% | 96.4% | 84.4% | 95% | 88.7% | 77.7% | 106% | 101% | 86.9% | 26.6% | –
CC(=O)O[C@@H]1[C@@H](OC(C)=O)[C@H](OC(C)=O)CO[C@H]1Nc1cccc2ccccc12 | 94% | 84.2% | 93.9% | 105% | 105% | 90.8% | 103% | 97.2% | 88.8% | 110% | 82.3% | 99.8% | 94.3% | 62.4% | 115% | 98.8% | 101% | 71.7% | –
COc1cc(/C=C/C(=O)N2CCC=CC2=O)cc(OC)c1OC | 1.7% (active) | 23.2% | 75.7% | 72.9% | 68.3% | 79.7% | 73.8% | 40.8% | 10.2% | 56% | 74.9% | 57.1% | 45.1% | 57.7% | 38.7% | -7.71% (active) | 98.7% | 15% | 42.1%
Nc1nc(Cl)cc(NCc2ccc(CNc3cc(Cl)nc(N)n3)cc2)n1 | 100% | 110% | 78.3% | 100% | 98.6% | 109% | 58.4% | 98.3% | 79.5% | 120% | 74.1% | 70.4% | 106% | 84.3% | 124% | 92.7% | 73.7% | 107% | 70.7%
